TDP1 inh = blocks human tyrosyl-DNA phosphodiesterase 1. recombinant TDP1, AlphaScreen DNA substrate cleavage. actives 0.28% (n = 350,000). Potency, µM (highest dose often 130 µM), for the others: at the top dose activity change, negative = inhibition, most hits filed as inhibitors. Q9NUW8; note: % is set by controls: 0 for no effect and ±100 for the full control effect; nearly all actives have a fitted effect of over 40% in size
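Enzyme-compound mixtures sat 15 min at room temperature, followed by a 5 min reaction with 15 nM final substrate and 10 min with AlphaScreen beads. Recombinant human Tdp1 was used at 1 nM final.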
BAZ2B inh = blocks human BAZ2B | Potency, µM (top dose mostly 114 µM), inactives show top-dose activity change, negative = inhibition, hits mostly inhibitors | actives 4.4% (n = 360,000) | AlphaScreen BAZ2B-H3K14Ac peptide displacement; note: % is set by controls: 0 for no effect and ±100 for the full control effect; nearly all actives have a fitted effect of over 60% in size
Target sequence (Q9UIF8 whole entry, looked up): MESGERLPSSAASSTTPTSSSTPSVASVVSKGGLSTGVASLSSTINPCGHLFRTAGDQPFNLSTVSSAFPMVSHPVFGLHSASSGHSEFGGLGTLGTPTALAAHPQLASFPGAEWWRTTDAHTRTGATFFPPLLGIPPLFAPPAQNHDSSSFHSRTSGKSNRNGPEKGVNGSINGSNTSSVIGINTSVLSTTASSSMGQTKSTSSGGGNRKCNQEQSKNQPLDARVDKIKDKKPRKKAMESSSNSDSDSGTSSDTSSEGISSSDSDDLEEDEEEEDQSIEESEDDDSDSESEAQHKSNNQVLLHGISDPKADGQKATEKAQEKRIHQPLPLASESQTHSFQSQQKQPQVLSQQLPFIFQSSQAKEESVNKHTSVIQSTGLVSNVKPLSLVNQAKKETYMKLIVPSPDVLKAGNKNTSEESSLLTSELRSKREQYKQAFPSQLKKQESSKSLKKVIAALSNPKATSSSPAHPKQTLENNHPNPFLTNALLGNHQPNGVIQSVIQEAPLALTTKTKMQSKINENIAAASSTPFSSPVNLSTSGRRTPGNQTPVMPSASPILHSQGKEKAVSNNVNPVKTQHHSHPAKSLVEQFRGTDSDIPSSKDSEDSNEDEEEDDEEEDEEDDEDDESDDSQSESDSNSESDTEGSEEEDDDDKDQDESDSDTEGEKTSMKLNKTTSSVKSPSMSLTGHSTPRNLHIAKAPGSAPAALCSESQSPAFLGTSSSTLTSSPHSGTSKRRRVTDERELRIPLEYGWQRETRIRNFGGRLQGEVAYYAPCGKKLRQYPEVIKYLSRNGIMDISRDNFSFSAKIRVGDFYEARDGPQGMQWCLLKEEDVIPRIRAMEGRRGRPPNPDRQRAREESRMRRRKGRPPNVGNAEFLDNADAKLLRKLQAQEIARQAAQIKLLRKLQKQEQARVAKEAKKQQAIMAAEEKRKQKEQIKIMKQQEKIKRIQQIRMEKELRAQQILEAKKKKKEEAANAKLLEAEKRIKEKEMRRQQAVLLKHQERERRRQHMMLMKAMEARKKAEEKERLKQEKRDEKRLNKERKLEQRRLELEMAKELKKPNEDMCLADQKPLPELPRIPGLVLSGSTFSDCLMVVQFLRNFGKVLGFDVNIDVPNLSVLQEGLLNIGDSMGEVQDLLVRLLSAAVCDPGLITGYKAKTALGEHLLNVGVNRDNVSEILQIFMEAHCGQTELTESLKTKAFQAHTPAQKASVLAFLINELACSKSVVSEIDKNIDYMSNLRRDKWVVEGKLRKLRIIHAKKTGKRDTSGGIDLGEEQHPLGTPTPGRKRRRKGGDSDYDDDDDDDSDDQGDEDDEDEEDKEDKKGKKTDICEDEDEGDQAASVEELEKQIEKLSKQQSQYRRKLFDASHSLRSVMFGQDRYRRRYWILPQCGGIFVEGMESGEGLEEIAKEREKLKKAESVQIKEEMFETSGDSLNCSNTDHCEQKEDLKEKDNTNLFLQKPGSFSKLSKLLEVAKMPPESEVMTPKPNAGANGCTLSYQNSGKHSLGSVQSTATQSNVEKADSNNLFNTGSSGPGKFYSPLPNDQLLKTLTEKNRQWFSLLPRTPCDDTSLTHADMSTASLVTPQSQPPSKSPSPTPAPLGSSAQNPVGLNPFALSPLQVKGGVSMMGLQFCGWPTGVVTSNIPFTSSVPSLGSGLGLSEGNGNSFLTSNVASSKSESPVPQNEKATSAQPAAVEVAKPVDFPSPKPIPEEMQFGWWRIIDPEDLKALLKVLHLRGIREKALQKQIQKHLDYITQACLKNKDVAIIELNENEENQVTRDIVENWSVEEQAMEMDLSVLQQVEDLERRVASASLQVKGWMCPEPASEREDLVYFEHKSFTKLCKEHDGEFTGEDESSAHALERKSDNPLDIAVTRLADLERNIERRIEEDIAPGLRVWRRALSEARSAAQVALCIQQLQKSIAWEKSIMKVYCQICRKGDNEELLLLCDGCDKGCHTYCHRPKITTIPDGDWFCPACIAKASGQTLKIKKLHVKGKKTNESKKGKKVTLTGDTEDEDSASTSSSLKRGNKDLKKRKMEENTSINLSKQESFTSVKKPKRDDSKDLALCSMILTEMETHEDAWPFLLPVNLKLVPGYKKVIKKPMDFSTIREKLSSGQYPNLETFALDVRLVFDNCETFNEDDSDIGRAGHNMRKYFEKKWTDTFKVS
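Protein-peptide AlphaScreen: BAZ2B 50 nM, b-H3K14Ac 50 nM, 1x PBS pH 7.4 + 0.01% Tween-20. Preincubation 30 min RT; cpd 30 min RT (top 110 uM); beads 20 min RT, light-protected.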
HP1b binding inh = HP1-beta chromodomain-methylated histone interaction inhibition; P83916; AlphaScreen HP1-beta / biotin-H3K9me3 peptide binding; Potency, µM (top dose mostly 114 µM), inactives show at the highest dose activity change, negative = inhibition, most hits filed as inhibitors; actives 0.56% (n = 390,000); note: nearly all actives have a fitted effect of over 70% in size
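AlphaScreen: HP1-beta (50 nM) preformed 30 min with biotin-H3(1-18)K9me3 peptide (50 nM) in PBS pH 7.4, 0.01% Tween-20. Compound added for 30 min at RT, then streptavidin donor/nickel chelate acceptor beads (10 ug/mL) for 30 min.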
Sfp inh = blocks B. subtilis Sfp PPTase activity; Biochemical Sfp PPTase activity, qHTS; actives 3.5% (n = 310,000); Potency, µM, inactives show largest response in the series, negative = inhibition, most hits filed as inhibitors; AID 1490; Q9F4F7;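 note: the enzyme is Sfp with the accession as filed and its product quenches rhodamine fluorescence; 0% = enzyme reaction without inhibitor and -100% = no enzyme wells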
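After 15 min at room temperature with compound, 15 nM Sfp received 5 uM rhodamine-CoA plus 12.5 uM BHQ-2-ybbR (50 mM Hepes pH 7.6, 10 mM MgCl2). Rate came from the fluorescence difference over 30 min, ex 525/em 598 nm.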
G9a inh = G9a (human) methyltransferase inhibition. Q96KQ7. G9a H3K9 monomethylation, AlphaScreen, 2 h. Potency, µM (series often up to 102 µM), without a hit: at the top dose activity, negative = inhibition, hits mostly inhibitors. actives 8.8% (n = 350,000). AID 504332; note: % is set by controls: 0 for no effect and ±100 for the full control effect; nearly all actives have a fitted effect of over 75% in size
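Enzyme 20 nM + cpd, 15 min RT; add b-H3K9 pep 500 nM / SAM 20 uM; 2 h RT; anti-H3K9me1 Ab 0.5 ug/mL + SA donor / anti-rabbit acceptor beads 20 ug/mL each, 10 min; AlphaScreen read.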
JMJD2A Tudor inh = inhibitors of human JMJD2A Tudor domain; O75164; AlphaScreen JMJD2A-Tudor / H3K4me3 peptide binding; Potency, µM (doses to about 114 µM), for inactives: at the top dose activity change, negative = inhibition, actives largely listed as inhibitors; actives 4.4% (n = 390,000); AID 504339; note: % is set by controls: 0 for no effect and ±100 for the full control effect; nearly all actives have a fitted effect of over 50% in size
The depositor's hits bear a star; ? = inconclusive; / = no result shown; [ ] = dose if it differs, or a comment. An excerpt weighted towards active compounds, which were near 12% of everything screened. Calls come from the whole dose curve; as a rule, active = well fitted curve in the direction sought with a large enough effect; inconclusive = small, poorly fitted or top-dose-only effect, or another doubt; inactive = no such curve, though single readings can be large; an effect the other way counts as inactive or inconclusive. Potency is the fitted concentration of half-maximal effect.

SMILES	TDP1 inh	BAZ2B inh	HP1b binding inh	Sfp inh	G9a inh	JMJD2A Tudor inh
CC(NC(=O)Nc1ccccc1C(F)(F)F)c1c(-n2cccc2)sc2c1CCCC2 (centres undefined)	11%	-16%	30%	/	-8%[59 µM]	-15%
Nc1ccc(SC(F)(F)F)cc1	6%	5%	29%	-4%	50µM*	1%
COc1ccc(NC(C)C(=O)Nc2ccc(C(C)(C)C)cc2)cc1Cl (centres undefined)	8%	45µM*	-37%	12%	?	?
CCOC(=O)c1ccc(Nc2nc(N)c3cc(OC)c(OC)cc3n2)cc1	-2%[12.3 µM]	-5%	50%	79µM*	-26%[59 µM]	-9%
O=C(NCc1cccs1)c1cnc(Cl)c(Cl)c1	6%	6%	36%	5%	30%	9%
CCn1cc(Cl)c(C(=O)Nc2cccc(C(F)(F)F)c2)n1	1%	31%	22%	29%	52%	50µM*
CCN1CCCc2cc(CN(CCN3CCOCC3)C(=S)Nc3ccccc3C)ccc21	5%	-35%	31%	2%	3%[59 µM]	-20%[11.4 µM]
Cc1cc(C(=O)NNC(=O)c2ccc(Cl)cc2Cl)c(C)o1	/	9%	8%	/	21%	-15%
O=C(O)/C=C\C(=O)Nc1ccc(F)c(F)c1F	0%	-3%	68%	-7%	40µM*	0%
O=C1CN(C(=O)c2ccc(S(=O)(=O)N3CCCCC3)cc2)C(c2ccc(F)cc2)c2cc(F)ccc2N1 (centres undefined)	6%	-7%	0%	/	-10%[59 µM]	-24%
COC(=O)/C=C/c1ccsc1NC(C)=O	0%	-26%	34%	50µM*	?	-6%
CC(=O)NC(c1ccc(Cl)cc1)c1c(O)ccc2ccc(O)cc12 (centres undefined)	5%	-27%	4%	10%	40µM*	-34%
CCc1ccc(-c2csc(NC(=O)Oc3ccccc3)n2)cc1	0%	-33%	-6%	15%	45µM*	-31%
COc1ccc(-c2coc3cc(OC(C)=O)ccc3c2=S)cc1	/	/	?	/	/	45µM*
COc1cccc(-n2cc(C(=O)NCc3ccccc3OC)c3ccccc3c2=O)c1	4%	-3%	38%	/	-1%[59 µM]	-15%
O=C(O)C1CN(C(=O)c2ccccc2)c2cc(Cl)ccc2O1 (centres undefined)	/	-2%	33%	-13%	1%	-5%
CCN(CC)S(=O)(=O)c1ccc(O)c(NC(=O)CN2CCc3ccccc3C2)c1	0%	-3%	34%	33%	15%	9%
Cc1ccccc1CS(=O)(=O)Cc1ccc(C(=O)NCc2ccccn2)o1	9%	50µM*	40%	2%	40%[0.501 µM]	-17%
CC1(C)Cc2c(sc3nc(=S)[nH]c(N)c23)CO1	-2%	-12%	/	25µM*	/	/
Cc1csc(NC(=O)Cc2coc3cc(C)c(C(C)C)cc23)n1	7%	?	15%	19%	45µM*	-32%
COc1cc(CNc2cccc3[nH]c(C(F)(F)F)nc23)cc(OC)c1	/	?	28%	-18%	40µM*	50µM*
CN1C(=O)[C@@H]2[C@@H]3C[C@@H]([C@H]4ON=C(c5ccccc5OCC#N)[C@@H]34)[C@@H]2C1=O	3%	-8%	25%	18%	1%	-7%
Cc1onc(-c2ccccc2)c1C(=O)N(Cc1ccco1)Cc1cccs1	6%	-16%	19%	40µM*	?	-27%
Cn1c(-c2sccc2OCc2ccc(Cl)cc2Cl)n[nH]c1=S	/	?	-16%	3%	3.2µM*	-17%[11.4 µM]
COc1cc2nc(Nc3ccc(C)c(C)c3)nc(N)c2cc1OC	5%	?	7%	?	-8%	?
SMILES	TDP1 inh	BAZ2B inh	HP1b binding inh	Sfp inh	G9a inh	JMJD2A Tudor inh
COc1ccccc1Nc1cc(C(=O)NCc2cccs2)c2ccccc2n1	0%	/	48%	/	1%[59 µM]	16%
CCOC(=O)c1c(NC(=O)C2c3ccccc3Oc3ccccc32)sc(C)c1CC	0%	-13%	23%	/	11%[59 µM]	-18%
Cc1ccc(NC(=S)/C(=C(\[O-])c2ccc(C)c([N+](=O)[O-])c2)[n+]2ccccc2)cc1C	7%	56µM*	/	4%	?	/
Cc1ccc(C(=O)COC(=O)CN2C(=O)C3C4C=CC(C4)C3C2=O)cc1C (centres undefined)	3%	-2%	22%	17%	20%	-6%
Cc1ccc(S(=O)(=O)N(C)c2ccc(C(=O)NCC(c3ccco3)N(C)C)cc2)cc1 (centres undefined)	2%	-8%	28%	/	-3%[59 µM]	-10%
CCc1cc(=O)oc2cc(C)c(CN3CCCCC3)c(O)c12	/	20µM*	-32%	-18%	-25%[59 µM]	56µM*
O=C(Nc1sc2c(c1C(=O)O)CCCC2)c1ccc(Cl)cc1	/	-30%	25%	8%	15%[59 µM]	-23%
Nc1ccc(-c2nc3ccccc3[nH]2)cc1	1%	7%	6%	11%	-11%	-14%
Cc1c(N=C2NN=C(c3c[nH]c4ccccc34)CS2)c(=O)n(-c2ccccc2)n1C	9%	-28%	22%	?	45µM*	?
CC(C(=O)N(C)C1CCS(=O)(=O)C1)N1C(=O)/C(=C/c2ccc(F)cc2)SC1=S (centres undefined)	6%	?	-14%	50µM*	?	-32%
O=C(NC(=S)Nc1cc(-c2nc3ccccc3[nH]2)ccc1Cl)c1ccc2c(c1)OCO2	5%	1%	-19%	?	45µM*	-14%
CCOC(=O)NC(=O)CSc1nnnn1-c1ccccc1	-2%	4%	32%	7%	-8%[59 µM]	-3%
Fc1ccc(OCCCCCN2CCCC2)cc1	3%	2%	24%	6%	3%[59 µM]	-12%
COc1ccc(-c2c3c(nc4sc(C(=O)Nc5cc(C)on5)c(N)c24)CCC3)cc1	0%	15%	73%	-10%	2%[12.7 µM]	3%
CCCCNC(=S)NCc1ccc2[nH]c(C)cc2c1	-5%	?	-19%	3%	?	?

Screening results from PubChem.
